Screens: PubChem BioAssay, National Center for Advancing Translational Sciences (NCATS)
Shown are actives, neighbours in structure and some others; about 4.2% of the full set was active somewhere.
VDR inh: Inhibitors of the vitamin D receptor (VDR): qHTS | VDR-SRC2-3 peptide fluorescence polarization, 2 h | Vitamin D3 receptor (Homo sapiens), P11473 | Potency, µM, hits mostly inhibitors | actives 0.93% (n = 400,000) | AID 504847, 2011
Target sequence (P11473 whole entry, looked up): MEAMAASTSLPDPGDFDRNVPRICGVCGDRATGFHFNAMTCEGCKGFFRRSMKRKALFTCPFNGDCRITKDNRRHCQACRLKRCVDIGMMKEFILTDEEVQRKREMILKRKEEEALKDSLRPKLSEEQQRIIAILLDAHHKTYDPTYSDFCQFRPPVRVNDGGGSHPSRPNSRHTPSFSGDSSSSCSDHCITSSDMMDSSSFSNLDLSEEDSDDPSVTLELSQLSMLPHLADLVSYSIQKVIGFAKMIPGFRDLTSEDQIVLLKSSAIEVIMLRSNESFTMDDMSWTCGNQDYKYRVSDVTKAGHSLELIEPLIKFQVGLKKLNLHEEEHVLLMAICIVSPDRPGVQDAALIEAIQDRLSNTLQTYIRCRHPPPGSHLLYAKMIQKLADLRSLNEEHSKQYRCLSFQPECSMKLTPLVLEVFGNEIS
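Measured by FP: displacement of SRC2-3 coactivator peptide from VDR by library compounds, following a two-hour ambient incubation.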
PLK1 PBD block: qHTS for Inhibitors of PLK1-PDB (polo-like kinase 1 - polo-box domain): Primary Screen; Potency, µM, actives largely listed as inhibitors; actives 2.8% (n = 360,000); AID 720504, 2013; Serine/threonine-protein kinase PLK1 (Homo sapiens), P53350; Plk1 PBD binding of FITC phosphopeptide, fluorescence polarization; also: series mostly up to about 57 µM; nearly all actives have a fitted effect of over 65% in size
12-LOX inh: Primary qHTS assay for inhibitors of human arachidonate 12S-lipoxygenase (ALOX12): Round 2; Polyunsaturated fatty acid lipoxygenase ALOX12 (Homo sapiens), P18054; purified 12hLO, xylenol orange hydroperoxide absorbance; Potency, µM (doses to about 108 µM), usual class: inhibitors; actives 1.1% (n = 580,000); AID 1671190, 2021
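Purified human 12hLO at 150 nM in 25 mM Hepes, 0.01% Triton X-100, pH 7.0, preincubated 15 min at room temperature with compound. Reaction started with 40 uM arachidonic acid, 30 min at room temperature. Hydroperoxide measured by Fe-xylenol orange, 573/405 nm absorbance ratio.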
Sfp inh: qHTS Assay for Inhibitors of Bacillus subtilis Sfp phosphopantetheinyl transferase (PPTase); Potency, µM, usual class: inhibitors; actives 3.5% (n = 310,000); Biochemical Sfp PPTase activity, qHTS; AID 1490, 2009;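 also: the enzyme is Sfp with the accession as filed and its product quenches rhodamine fluorescence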
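Reaction rates are the 30-min fluorescence difference (ex 525, em 598 nm) in wells containing 15 nM Sfp, 5 uM rhodamine-CoA and 12.5 uM BHQ-2-YbbR at pH 7.6 with 10 mM MgCl2.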
Large screens that a line does not name were inactive; ! = a repeat was not active. Calls follow the shape of the dose curve; as a rule, active = well fitted curve in the direction sought with a large enough effect; inconclusive = small, poorly fitted or top-dose-only effect, or another doubt; inactive = no such curve, though single readings can be large; an effect the other way counts as inactive or inconclusive.

CC(C)(C)NCc1ccccc1OCc1cccs1	PLK1 PBD block inconclusive
COCCNc1ncnc2ccc(-c3ccccc3C)cc12	VDR inh inconclusive, 12-LOX inh 28µM, Sfp inh 79µM (no result: PLK1 PBD block)
CC1(C)CC(NS(=O)(=O)OCC(Cl)(Cl)Cl)c2cc(C#N)ccc2O1 (centres undefined)	VDR inh inconclusive, PLK1 PBD block 23.8µM, 12-LOX inh inconclusive
COc1ccc(/C=C(\C#N)C(=O)C(C)(C)n2cncn2)cc1	PLK1 PBD block 13µM
COc1nccnc1NS(=O)(=O)c1ccc(NC(=S)NC(=O)/C=C/c2ccc(F)cc2)cc1	PLK1 PBD block inconclusive, 12-LOX inh 13µM
FC(F)(F)c1ccc(/C=N/n2c(COc3ccccc3)n[nH]c2=S)cc1	PLK1 PBD block 27µM, 12-LOX inh inconclusive, Sfp inh inconclusive
C=C1CCN(C(CC(C)C)C(=O)NN2CCOCC2)S(=O)(=O)c2ccccc21 (centres undefined)	none (no result: PLK1 PBD block, 12-LOX inh)
CCOC(=O)c1cccn1C1C(=O)N(Cc2ccc(Cl)nc2)c2ccc(F)cc21 (centres undefined)	none (no result: VDR inh, PLK1 PBD block, Sfp inh)
S=C(CN1CCCC1=S)N1CCOCC1	12-LOX inh inconclusive (no result: Sfp inh)
Cc1ccc(C(=O)Nc2nc(=O)n(C(=O)c3ccccc3Cl)s2)cc1	VDR inh 17.8µM, PLK1 PBD block inconclusive, 12-LOX inh inconclusive
O=C(C=Cc1ccc(O)cc1)c1ccc(O)cc1O	12-LOX inh 7.94µM (no result: VDR inh, PLK1 PBD block, Sfp inh)
Fc1ccccc1-n1c(C23CC4CC(CC(C4)C2)C3)n[nH]c1=S	12-LOX inh 14µM (no result: VDR inh, PLK1 PBD block, Sfp inh)
Nc1nc(C2C(=O)CCCC2=O)cs1	12-LOX inh inconclusive, Sfp inh 56.2µM
Cc1ccsc1C1C(C#N)=C(N)OC2=C1C(=O)CCC2 (centres undefined)	PLK1 PBD block inconclusive, Sfp inh 56µM
O=C1NC2(CCN(Cc3ccncc3)CC2)COc2ccccc21	none (no result: VDR inh, PLK1 PBD block, Sfp inh)
Cc1ccsc1C(=O)N1CCN(c2ncccn2)CC1	none (no result: Sfp inh)
Cc1ccc(NS(=O)(=O)c2coc(C(N)=O)c2)cc1F	PLK1 PBD block 24µM
Cc1cc(SCC(=O)OCC(=O)N(C)C2CCS(=O)(=O)C2)c(C)cc1Br (centres undefined)	none (no result: Sfp inh)
COc1cccc(/C=N/NC(=O)NC23CC4CC(CC(C4)C2)C3)c1O	none (no result: 12-LOX inh, Sfp inh)
CCOC(=O)/C=C(\C)Sc1cc(O)c2ccccc2c1O	VDR inh 20µM, PLK1 PBD block 11µM, 12-LOX inh inconclusive, Sfp inh 7.9µM
Cc1cc(C(=O)OCC(=O)NC2CCCCC2C)c2ccccc2n1 (centres undefined)	none (no result: Sfp inh)
COc1ccc(C(C#N)=C2C=CC(=NO)C=C2)cc1	VDR inh inconclusive, PLK1 PBD block 26.7µM, 12-LOX inh inconclusive, Sfp inh 25.1µM
O=C(CSc1ncccc1C(=O)O)NC1CCCCCCC1	PLK1 PBD block 26.7µM
CC(=O)Nc1ccc(-c2csc(NC(C)(C)C)n2)c(F)c1	12-LOX inh 11µM (no result: VDR inh, PLK1 PBD block, Sfp inh)
CN1c2ccsc2/C(=N/Nc2ccc(F)cc2)CS1(=O)=O	PLK1 PBD block 27µM, 12-LOX inh inconclusive
CC(/C=N/n1c(-c2ccc(C)cc2)n[nH]c1=S)=C\c1ccco1	VDR inh inconclusive, PLK1 PBD block inconclusive, 12-LOX inh inconclusive, Sfp inh 50µM
CCCCN1C(=O)/C(=C2\SC(N3CCCCC3)=NC2=O)c2ccccc21	PLK1 PBD block 24µM, Sfp inh 45µM
N#CC1(NC(=O)COC(=O)C2=COCCO2)CCCCC1	none (no result: Sfp inh)
Oc1ccc(Cl)cc1CNc1cnc2ccccc2c1	12-LOX inh 39.8µM
Cc1ccc(CNC(=O)CCS(=O)(=O)c2cc(Br)cc3c2N(C(=O)C2CC2)CC3)cc1	none (no result: PLK1 PBD block, Sfp inh)
COc1ccc(NC(=O)CSc2nnnn2-c2ccccc2OC)c(OC)c1	none
Oc1c(Br)cc(Br)cc1C=NCc1ccc(F)cc1	PLK1 PBD block inconclusive, 12-LOX inh 40µM
c1ccc(CSc2nc3ccccc3[nH]2)cc1	none
CCOC(=O)c1oc2ccccc2c1CN1CCN(C)CC1	12-LOX inh 35.5µM
COc1ccc(-c2onc3ccc(C(=O)/C=C/N(C)C)cc23)cc1	12-LOX inh 35µM
Cc1cccc(C)c1NC(=S)N(c1ccccc1)C(C)C	PLK1 PBD block 30µM
Clc1cccc(N/N=C/C(Br)=C/c2ccccc2)c1	12-LOX inh 11µM (no result: VDR inh, PLK1 PBD block, Sfp inh)
COC(=O)/C(C#N)=C/c1ccc(OC(=O)c2ccccn2)cc1	Sfp inh 14µM
CC(=O)n1c(Cl)c(NC(=O)CCl)c2ccccc21	none
COc1ccccc1N1CCN(CCN2C(=O)C3CCCCN3C2=O)CC1 (centres undefined)	12-LOX inh 13µM
Cc1cc(C)cc(OC(=O)CS(=O)c2ccc(C(F)(F)F)cc2[N+](=O)[O-])c1 (centres undefined)	VDR inh 20µM, PLK1 PBD block inconclusive
COc1nc2ccccc2cc1-c1noc(-c2ccncc2)n1	none (no result: VDR inh, PLK1 PBD block, Sfp inh)
Cc1ccc(CN2CCN(C3CCN(Cc4ccccn4)CC3)CC2CCO)o1 (centres undefined)	none (no result: VDR inh, PLK1 PBD block, Sfp inh)
CC(=O)c1c(C)[nH]c(C(=O)/C(C#N)=C\c2ccc(F)cc2)c1C	12-LOX inh 35.5µM (no result: VDR inh, PLK1 PBD block, Sfp inh)
CC(C)N(Cc1nc(COc2ccccc2)no1)Cc1nccn1C	none
Cc1cc(OC(=O)c2ccccc2Br)cc(=O)n1C	PLK1 PBD block 21.2µM
Cc1[nH]c(C(=O)O)c(C)c1C#N	none (no result: VDR inh, PLK1 PBD block, Sfp inh)
CCCCOc1ccc(C(=O)N(Cc2ccco2)Cc2ccco2)cc1	12-LOX inh 17.8µM (no result: PLK1 PBD block, Sfp inh)
CSc1ccc(CN2CCC(C(=O)NCc3ccc(C)cc3)CC2)cc1	12-LOX inh inconclusive, Sfp inh 56.2µM
O=C(C[C@H]1C[C@H](C(=O)N2CCCCC2)[C@@]2(CCc3ccccc3)c3[nH]c4cc(-c5ccco5)ccc4c3CCN2C1=O)NCCN1CCOCC1	12-LOX inh inconclusive (no result: Sfp inh)
COc1cc(C(=O)NC(=S)N2CCCCCC2)cc(OC)c1OC	none
Cc1ccc(C(=O)NC(Nc2cccc(C(F)(F)F)c2)C(=O)c2ccccc2)cc1 (centres undefined)	none (no result: VDR inh, PLK1 PBD block, Sfp inh)
O=c1oc2c(CN3CCOCC3)c(O)ccc2c2ccccc12	none
O=C(O)CCCN=CC1=C(O)CNC1=O	VDR inh inconclusive, PLK1 PBD block 29.9µM
CCOC(=O)c1c(NC(=O)Nc2ccc(Cl)cc2)sc(C)c1C	none
O=C(O)C1CSC2(CCN(Cc3ccccc3)CC2)N1 (centres undefined)	12-LOX inh inconclusive, Sfp inh 50.1µM
C=CCN(C(=O)CCC(=O)O)C1CC(=O)N(c2ccc(OCCC)cc2)C1=O (centres undefined)	PLK1 PBD block 24µM
